From PubChem BioAssay AID1159580 (chemical genetic matrix, 2015)
Where “and” joins values, the source holds several entries; their conditions need not be identical. Equal values may be shown once. Among all 5,500 compounds or so, about 2,000 (36%) were called active. Not shown: some 18% with an inconclusive outcome. No stated cut-off is given here; in the data, active means normalized growth mostly below about 0.91 (no sharp cut-off); inconclusive means no clear call, values can overlap the other calls; inactive means mostly above about 0.92. Some of the results follow.

Test: chemical genetic growth profiling, strain panel (AID 1159580);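 further: tested at 20 µM; growth read once vehicle control cultures reached saturation at 30 °C; 1 = growth at the plate median or of vehicle wells; lower values mean less growth of the strain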
Details: S. cerevisiae deletion strains, growth OD

Measured: normalized growth

CC(=O)OCC(=O)[C@@]1(O)[C@H](OC(C)=O)CC2C3CCC4=CC(=O)C=C[C@]4(C)[C@@]3(F)[C@@H](O)C[C@@]21C (some centres not stated)
inactive: locus YAL013W, strain DEP1, hits give low values 0.993 | locus YAL021C, strain ccr4, hits give low values 0.982 | locus YAL026C, strain drs2, hits give low values 0.959 | locus YAL030W, strain snc1, hits give low values 0.995 | locus YBL061C, strain skt5, hits give low values 1 | locus YBR009C, strain hhf1, hits give low values 0.923 | locus YBR021W, strain FUR4, hits give low values 0.986 | locus YBR023C, strain chs3, hits give low values 0.981 | locus YBR171W, strain sec66, hits give low values 0.985 | locus YBR229C, strain ROT2, hits give low values 0.951 | locus YBR231C, strain swc5, hits give low values 1.01 | locus YBR279W, strain paf1, hits give low values 0.987 | locus YCL011C, strain gbp2, hits give low values 0.947 | locus YCL016C, strain dcc1, hits give low values 0.965 | locus YCL029C, strain bik1, hits give low values 0.99 | locus YCL069W, strain vba3, hits give low values 0.983 | locus YCR088W, strain abp1, hits give low values 0.987 | locus YDL005C, strain med2, hits give low values 0.993 | locus YDL035C, strain GPR1, hits give low values 0.973 | locus YDL040C, strain nat1, hits give low values 1 | locus YDL074C, strain BRE1, hits give low values 0.947 | locus YDL101C, strain DUN1, hits give low values 0.98 | locus YDL134C, strain PPH21, hits give low values 0.994 | locus YDL185W, strain tfp1, hits give low values 0.99 | locus YDL192W, strain arf1, hits give low values 0.997 | locus YDR001C, strain nth1, hits give low values 0.959 | locus YDR069C, strain doa4, hits give low values 1.01 | locus YDR101C, strain arx1, hits give low values 1.01 | locus YDR137W, strain rgp1, hits give low values 0.98 | locus YDR159W, strain sac3, hits give low values 0.923 | locus YDR162C, strain NBP2, hits give low values 0.988 | locus YDR195W, strain ref2 1.03 | locus YDR297W, strain sur2, hits give low values 0.987 | locus YDR318W, strain mcm21, hits give low values 0.994 | locus YDR334W, strain swr1, hits give low values 0.982 | locus YDR335W, strain msn5, hits give low values 0.983 | locus YDR388W, hits give low values 1 | locus YDR392W, strain spt3, hits give low values 0.913 | locus YDR502C, strain sam2, hits give low values 1 | locus YEL003W, strain gim4, hits give low values 0.992 | locus YEL037C, strain rad23, hits give low values 0.983 | locus YEL061C, strain CIN8 (second series), hits give low values 0.973 | locus YEL061C, strain CIN8, hits give low values 0.991 | locus YER015W, strain faa2, hits give low values 1 | locus YER016W, strain bim1, hits give low values 0.961 | locus YER110C, hits give low values 0.974 | locus YER111C, strain swi4, hits give low values 0.976 | locus YER155C, strain BEM2 (second series), hits give low values 1.04 | locus YER155C, strain BEM2, hits give low values 0.998 | locus YER167W, strain BCK2, hits give low values 0.991 | locus YFR010W, strain ubp6, hits give low values 0.983 | locus YGL078C, strain dbp3, hits give low values 0.995 | locus YGL086W, strain mad1, hits give low values 0.99 | locus YGL167C, strain pmr1, hits give low values 0.998 | locus YGL173C, strain kem1, hits give low values 1.01 | locus YGL227W, strain vid30, hits give low values 0.979 | locus YGL240W, strain doc1, hits give low values 1.02 | locus YGL248W, strain PDE1, hits give low values 0.975 | locus YGL253W, strain hxk2, hits give low values 0.964 | locus YGR135W, strain pre9, hits give low values 0.997 | locus YGR252W, strain gcn5, hits give low values 0.967 | locus YHR013C, strain ard1, hits give low values 0.948 | locus YHR027C, strain rpn1, hits give low values 0.966 | locus YHR030C, strain SLT2, hits give low values 0.995 and 0.971 | locus YHR079C, strain IRE1 (second series), hits give low values 1.01 | locus YHR079C, strain IRE1, hits give low values 0.964 | locus YHR094C, strain hxt1, hits give low values 1.01 | locus YHR129C, strain ARP1, hits give low values 0.977 | locus YHR142W, strain chs7, hits give low values 0.957 | locus YHR200W, strain rpn10, hits give low values 0.997 | locus YIL066C, strain RNR3, hits give low values 0.981 | locus YIL073C, strain SPO22, hits give low values 1.02 | locus YIL125W, strain kgd1, hits give low values 0.996 | locus YIR030C, strain dcg1, hits give low values 0.989 | locus YJL092W, strain hpr5, hits give low values 0.991 | locus YJL095W, strain BCK1 (second series), hits give low values 0.986 | locus YJL095W, strain BCK1, hits give low values 0.945 and 0.981 | locus YJL115W, strain asf1, hits give low values 0.972 | locus YJL129C, strain trk1, hits give low values 0.988 | locus YJL134W, strain LCB3, hits give low values 0.993 | locus YJL154C, strain vps35, hits give low values 0.986 | locus YJL164C, strain tpk1, hits give low values 0.974 | locus YJL166W, strain qcr8, hits give low values 1.04 | locus YJL168C, strain set2, hits give low values 0.999 | locus YJL187C, strain SWE1 (second series), hits give low values 0.975 | locus YJL187C, strain SWE1, hits give low values 0.984 | locus YJR043C, strain POL32, hits give low values 0.992
